# Screens: PubChem BioAssay, Broad Institute
# aSyn 5UTR act: Activators via SNCA 5'UTR binding, MLPCN | alpha-synuclein 5'UTR reporter, activators screen | activity score, % (tested at 7.5 µM), hits read low | 300,000 compounds, 7.1% hits; in the data active = activity score below about -60%
# An asterisk follows results filed as active. These entries were drawn from the full list.
SMILES,aSyn 5UTR act
COc1ccccc1OCC(=O)Nc1nc(C)c(C)s1,-83.0*
CCNC(=S)NNC(=O)c1cc(-c2cccc(OCC)c2)nc2ccccc12,-89.0*
Cc1nc(C(C)NC(=O)CCc2nnc(CCCc3ccccc3)o2)c(C)s1 (configuration not stated),-174.0*
Cc1cccc(NC(=O)c2sc3nc(-c4ccccc4)cn3c2C)n1,-123.5*
O=[N+]([O-])c1ccc2nc(N3CCCC3)sc2c1,-120.6*
Cn1cc(/C=C(\C#N)C(=O)Nc2ccccc2O)c2ccccc21,-118.4*
COc1cccc(NC(=O)c2oc3ccccc3c2NC(C)=O)c1,-120.7*
Cn1c(C(=O)NC2CCCCC2)cc2sccc21,-147.4*
O=C(Nc1nc2ccsc2c(=O)s1)c1ccc(F)cc1Cl,-117.3*
Cc1ccc(N2C(=O)c3ccc(N)cc3C2=O)cc1C,-131.3*
CCOc1cccc2cc(-c3csc(NC(=O)CCC(=O)NCCN4CCCCC4C)n3)c(=O)oc12 (configuration not stated),-134.5*
O=C(O)c1ccc(NC(=S)NC(=O)c2ccc(-c3ccccc3)cc2)cc1,-96.5*
O=C1/C(=C/Nc2cccc([N+](=O)[O-])c2)CCc2ccccc21,-186.3*
O=C1c2ccccc2C(=O)c2cc(NC(=O)C3CC3)ccc21,-160.9*
Cc1ccc(-c2nn(-c3ccccc3)cc2CSC(=N)N)cc1,119.5
CCC(=O)Nc1nc2ccccc2n1Cc1ccccc1Cl,72.3
COc1ccc2c(c1)O[C@@H](c1cccc(C(F)(F)F)c1)[C@H](O)C2=O,62.4
Cc1cccc(N=Nc2ccc(O)c3ncccc23)c1,73.0
O=C(NC1CC1)c1c(O)c2ccccc2[nH]c1=O,-67.9*
Cn1cnc2cc(NC(=O)c3cccs3)ccc21,-97.1*
CC(=O)Oc1ccc(/C=C2/Oc3ccccc3C2=O)cc1,-74.8*
O=C1Nc2ccc3sc4ccccc4c3c2C1=O,-68.8*
O=C(Nc1nc2ccccc2s1)c1cccc(N2C(=O)CCC2=O)c1,-82.1*
O=C(Cc1ccccc1)Nc1ccc(CN2CCOCC2)cc1,-86.7*
CCN(CC)C(=O)CSc1nc(N)c2c3c(sc2n1)CC(C)CC3 (configuration not stated),-85.1*
SMILES,aSyn 5UTR act
Oc1ccccc1/C=N/Nc1ccccc1,-133.2*
Cc1ccnc(Nc2nc(-c3ccccc3)cs2)c1,-155.4*
O=C(Nc1cccc(-c2ccc(N3CCOCC3)nn2)c1)c1ccc(F)cc1F,-72.7*
COc1ccc(/C=C/C(=O)c2ccc3c(c2)OCO3)c(OC)c1,-84.5*
COc1ccc(NC(=O)c2cc(CN3C(=O)c4ccccc4C3=O)ccc2OC)cn1,-85.9*
CC1=C[C@@H](C)[C@@H](c2ccc(C(F)(F)F)cc2)OC1=O,-63.1*
Cc1nc(-c2ccccn2)sc1C(=O)Nc1ccc(Cl)c(Cl)c1,-78.4*
CCC/C(=N\NC(=O)c1csc(C)c1C)c1cccs1,-108.9*
N/C(=N\c1nc2ccccc2o1)NC(=O)c1ccccc1Br,-184.3*
CC(=O)c1ccc(NC(=O)Nc2ccc([N+](=O)[O-])cc2)cc1,-148.0*
Cc1ccccc1CN1CCN(c2nc3ccccc3s2)CC1,-146.4*
CCOC(=O)c1cc2c(=O)c3cc(C)ccc3oc2nc1C,-113.9*
Cc1ccc(C)n1-c1ccc(C(=O)Nc2ccccc2)cc1,-81.7*
CC(=O)N1N=C(c2ccc(C)cc2)CC1c1ccco1 (configuration not stated),-97.7*
CCCCNS(=O)(=O)c1ccc(NC(=O)c2cccs2)cc1,-65.9*
CCCC(=O)N1CCCC(c2nc(-c3cccc(OC)c3)no2)C1 (configuration not stated),-83.8*
O=C(Nc1nsc(-c2ccccc2)n1)c1ccc(F)cc1,-165.6*
COc1ccc(NC(=O)c2ccco2)c([N+](=O)[O-])c1,-75.8*
CCCOC(=O)Nc1ccc(N2CCCCC2)cc1,-67.3*
Cc1ccc(NC(=O)c2onc(C)c2Cl)cc1,-150.6*
Cc1cccc(CN2C(=O)/C(=C\c3ccc(C(=O)NCCCN4CCN(C)CC4)cc3)Oc3ccccc32)c1,94.6
COc1cccc(C2=CC(c3ccc(N(C)C)cc3)n3ncnc3N2)c1 (configuration not stated),-71.5*
COCCn1c(C)cc(C(=O)CSc2nnc(C)s2)c1C,99.6
S=C1NC(c2ccccc2)=NCN1c1ccccc1,-66.0*
Cc1ccc(C=Nc2ccccc2C(N)=O)cc1,-109.2*
SMILES,aSyn 5UTR act
CC(C)(C)c1ccc(OCc2cnc(Cl)s2)cc1,-105.2*
O=C(Cc1cc2ccccc2o1)NCc1ccc(F)cc1,-78.7*
O=C(Nc1ccccc1)c1csc(-c2ccccc2)n1,-170.2*
O=C(Nc1ccc2c(c1)CCC2)c1ccc(F)c(S(=O)(=O)N2CCOCC2)c1,-74.3*
O=C(N/N=C/c1ccc2c(c1)OCO2)c1ccc2c(c1)OCO2,-91.3*
CCOc1cc(/C=C/C(=O)c2ccc3c(c2)OCCO3)ccc1OCC(=O)N(C)C,-185.1*
CSc1nncc(/C(C)=N\Nc2ccccc2C)n1,-81.3*
COc1ccccc1Cn1nnc2c(=O)[nH]c(C3CCN(C(=O)c4ccccc4Cl)CC3)nc21,60.3
COc1ccc(N/C=C2/Sc3ccccc3NC2=O)cc1,-147.9*
CCOc1cccc2cc(-c3cn4cc(C)ccc4n3)c(=O)oc12,-83.3*
CCOC(=O)c1c(C)c(C(=O)NCCc2ccccc2)c(C)n1C,-80.4*
O=C(Nc1ccc(F)c(F)c1)NC1CCCCC1,-86.2*
Cc1cc(NC(=O)c2noc3c2CCCCC3)no1,-168.4*
CCCC(C)NC(=O)c1ccc(-c2ccccc2)cc1 (configuration not stated),-108.6*
COc1ccc(CCC(=O)N2CCc3ccccc32)cc1,-90.5*
C=CCNC(=O)CCc1nnc(C2(c3ccc(Cl)cc3)CCC2)o1,-120.3*
O=c1oc2cc(O)ccc2cc1-c1ccccc1,-146.6*
O=c1[nH]c(N/N=C\c2ccc(F)cc2)nc2ccccc12,-149.9*
COc1cc(C(=O)NC(=S)N(CCc2ccccc2)CCc2ccccc2)cc(OC)c1OC,69.2
[O-][n+]1c2ccccc2c2n1CCCN=C2c1ccc(Cl)cc1,-149.1*
O=C1NC(c2cccs2)Nc2sc3c(c21)CCCC3 (configuration not stated),-131.2*
COc1ccc(C2CC2/C(=N/O)c2ccccn2)cc1 (configuration not stated),-86.4*
Cc1cnc(NC(=O)CC2CCCC2)s1,-130.7*
C/C(=N\OC(=O)c1ccccc1)c1cc(-c2ccc(Cl)cc2)no1,-151.7*
CC(=O)Nc1cccc(-c2csc(Nc3cc(C)ccn3)n2)c1,-63.1*
SMILES,aSyn 5UTR act
Cc1c(OCc2ccc([N+](=O)[O-])cc2)ccc2c3c(c(=O)oc12)CCC3,-114.2*
COc1ccc2nc3cccc(OC)c3nc2c1,-104.6*
c1ccc(-c2ccc3sccc3n2)cc1,-173.4*
c1ccc(-c2cc3n(c2)CCc2ccccc2-3)cc1,-135.2*
CC(C)CCNCC(O)CON=C1c2ccccc2-c2ccccc21 (configuration not stated),86.2
O=C(Nc1nccs1)c1ccc(N2C(=O)[C@@H]3[C@H](C2=O)[C@H]2C=C[C@@H]3C2)cc1,-147.3*
